Source: PubChem (National Center for Advancing Translational Sciences (NCATS))
Rows were chosen to be rich in hits. Some 11% of all compounds tested hit in one or more screens of this group.
JMJD2A Tudor inh: qHTS Assay for Inhibitors of JMJD2A-Tudor Domain; Lysine-specific demethylase 4A (Homo sapiens), O75164; AlphaScreen JMJD2A-Tudor / H3K4me3 peptide binding; Potency, µM (doses to about 114 µM), most hits filed as inhibitors; actives 4.4% (n = 390,000); further: nearly all actives have a fitted effect of over 50% in size
PI5P4K alpha inh: qHTS for Inhibitors of phosphatidylinositol 5-phosphate 4-kinase (PI5P4K); Phosphatidylinositol 5-phosphate 4-kinase type-2 alpha (Homo sapiens), P48426; PI5P4Kalpha enzyme, ADP-Glo luminescence, 60 min; hits give low values; max response, %; actives 1.2% (n = 330,000); AID 652105, 2013; active means max response of -50% or lower; inconclusive means between -30% and -50%; inactive means -30% or higher; further: value at the top dose of about 77 µM
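Compounds were pin-transferred onto PI5P4Kalpha and substrate in HEPES pH 7.4 buffer with EGTA, CHAPS and 5% DMSO. ATP (5 microM final) started the reaction, which ran 60 minutes at room temperature before ADP-Glo detection.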
G9a inh: qHTS Assay for Inhibitors of Histone Lysine Methyltransferase G9a; actives 8.8% (n = 350,000); Histone-lysine N-methyltransferase EHMT2 (Homo sapiens), Q96KQ7; Potency, µM (doses to about 102 µM), usual class: inhibitors; AID 504332, 2011; G9a H3K9 monomethylation, AlphaScreen, 2 h; further: nearly all actives have a fitted effect of over 75% in size
Target sequence (Q96KQ7 913-1193 limits assumed): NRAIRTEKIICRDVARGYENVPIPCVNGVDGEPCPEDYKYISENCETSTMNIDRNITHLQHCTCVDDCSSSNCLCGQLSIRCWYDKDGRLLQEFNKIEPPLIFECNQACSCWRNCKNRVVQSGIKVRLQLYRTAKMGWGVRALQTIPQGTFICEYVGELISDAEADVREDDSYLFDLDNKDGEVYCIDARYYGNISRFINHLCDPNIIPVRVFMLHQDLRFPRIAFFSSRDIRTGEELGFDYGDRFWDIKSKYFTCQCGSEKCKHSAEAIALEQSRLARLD
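Step 1: enzyme (final 20 nM) with compound, 15 min RT. Step 2: substrate peptide 500 nM and SAM 20 uM, 2 h RT. Step 3: anti-H3K9me1 antibody and AlphaScreen beads, 10 min, then plate read.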
L3MBTL1 block: qHTS Assay for the Inhibitors of L3MBTL1 | actives 0.66% (n = 230,000) | Potency, µM (top dose mostly 57.1 µM), actives largely listed as inhibitors | AlphaScreen L3MBTL1–H3K9me1 peptide binding; further: nearly all actives have a fitted effect of over 60% in size
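AlphaScreen proximity signal between nickel-chelate acceptor and streptavidin donor beads (final 10 ug/mL) reports binding of 50 nM L3MBTL1 to 75 nM biotin-H3 K9me1 peptide; complex incubated with compounds 30 min at room temperature; cefsulodin titration as control.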
BAZ2B inh: qHTS Assay for Inhibitors of BAZ2B; Potency, µM (series often up to 114 µM), hits mostly inhibitors; Bromodomain adjacent to zinc finger domain protein 2B (Homo sapiens), Q9UIF8; actives 4.4% (n = 360,000); AlphaScreen BAZ2B-H3K14Ac peptide displacement; AID 504333, 2011; further: nearly all actives have a fitted effect of over 60% in size
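Complex of BAZ2B and biotin-H3K14Ac (50 nM apiece) forms over 30 min at RT, then faces library compounds up to 110 uM for another 30 min; AlphaScreen beads added, 20 min dark incubation, luminescence read.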
HP1b binding inh: HTS for Inhibitors of HP1-beta Chromodomain Interactions with Methylated Histone Tails; actives 0.56% (n = 390,000); Potency, µM (series often up to 114 µM), hits mostly inhibitors; Chromobox protein homolog 1 (Homo sapiens), P83916; AlphaScreen HP1-beta / biotin-H3K9me3 peptide binding; further: nearly all actives have a fitted effect of over 70% in size
Target sequence (P83916 whole entry, looked up): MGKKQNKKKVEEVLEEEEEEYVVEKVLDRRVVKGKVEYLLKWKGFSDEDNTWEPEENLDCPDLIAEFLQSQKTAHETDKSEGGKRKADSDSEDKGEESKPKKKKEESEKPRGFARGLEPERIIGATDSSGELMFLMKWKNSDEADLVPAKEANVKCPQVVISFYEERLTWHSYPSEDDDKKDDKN
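Compound inhibition of the preformed complex between 50 nM HP1-beta and 50 nM biotinylated H3K9me3 peptide was read by AlphaScreen. Buffer was PBS pH 7.4 with 0.01% Tween-20. Incubations ran 30 min at room temperature, with 10 ug/mL donor/acceptor beads.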
A number is an active result; - = inactive; ? = inconclusive; . = no result shown; [ ] = remark or other dose. Unless noted, the call rests on the fitted dose curve; in most records, active means well fitted inhibition curve with a large enough effect; inconclusive means small, poorly fitted or top-dose-only effect; inactive means no such curve, though single readings can be large or run the other way.

SMILES	JMJD2A Tudor inh	PI5P4K alpha inh	G9a inh	L3MBTL1 block	BAZ2B inh	HP1b binding inh
COc1ccc(N2CCN(C(=O)c3[nH]c4ccc(OC)cc4c3C)CC2)cc1	28µM	-	40µM	.	?	?
COc1ccc(CN2CCN(Cc3cccc(F)c3)CC2)cc1OC	3.2µM	-	-[2.33 µM]	.	22µM	?
Cc1ccc2c(c1)N(C(=O)Nc1cccc3c1CCCC3)CCO2	-	.	-	.	-	-
CC(=O)Nc1ccc(C2=NN(C)C(=NCc3ccccc3)SC2)cc1	44.7µM	?	?	-	.	-
COc1cc(O)c(C(CCN2CCCC2)c2ccc(N(C)C)cc2)c(OC)c1 (stereo unspecified)	22.4µM	-	?	.	35.5µM	?
COc1cc(/C=N/N2CCN(Cc3ccccc3)CC2)cc(OC)c1OC	.	-	.	.	.	.
O=C(NNC(=S)NCC1CCCO1)c1cccc(S(=O)(=O)N2CCOCC2)c1 (stereo unspecified)	-	-	50µM	-	-	-
CCN(CC)C(=O)CC(c1cc(OC)c(OC)c(OC)c1)c1c(O)cc(OC)cc1OC (stereo unspecified)	-	-	-[12.7 µM]	.	-	-
O=C(CSc1nc2ccccc2nc1Cc1ccc(Cl)cc1)N1CCc2ccccc21	-	.	-	.	-	-
Cc1c(NC(=O)CSc2n[nH]c(=O)n2-c2ccccc2)c(=O)n(-c2ccccc2)n1C	22µM	-	-	.	-	?
CCOc1ccc(C(=O)N/N=C(\c2ccccc2)c2ccccn2)cc1	-	-	-	-	79µM	-
COc1cc(C2CC(=O)Nc3c2c(C)nn3-c2nncc(-c3ccccc3)n2)cc(OC)c1OC (stereo unspecified)	-	.	-	.	-	-
N[C@H](Cc1cnc[nH]1)C(=O)O	.	.	-	.	.	.
O=C(Nc1ccccc1)c1ccc(-c2ccc([N+](=O)[O-])cc2)o1	?	-	35.5µM	.	-	?
O=C(Nc1nc2c(Cl)ccc(Cl)c2s1)C1CC1	-	-	.	-	-	-
Cn1nc(-c2ccccc2)c(C(=O)NC(C(=O)O)c2ccccc2)c1Cl (stereo unspecified)	-	-	.	-	50.1µM	-
Cn1cnc(C(=O)N2CCN(c3ccccc3)CC2)c1C(=O)N1CCN(c2ccccc2)CC1	28.2µM	-	-[2.33 µM]	-	56.2µM	-
Cc1ccc(S(=O)(=O)Nc2c(O)ccc3ccccc23)cc1	?	-	.	.	.	?
Clc1nssc1=Nc1ccc(Br)cc1	25µM	-57	3.2µM	.	22µM	32µM
CCCn1nnnc1NC(=O)COc1ccc(Br)cc1	?	-	-	-	79.4µM	-
O=C1CCC(=O)N1c1ccccc1-c1ccccc1	-	-	-	-	-	-
O=C(Nc1nnc(C2CC2)s1)c1ccco1	-[11.4 µM]	-	-	-	-	-
Clc1ccc(SCCOCCN2CCc3ccccc3C2)cc1	-	-	-	-	-	-
Cc1nc2ncccn2c1-c1csc(Nc2ccccc2)n1	?	-	25µM	-	-	-
O=C1S/C(=C/c2ccc(N3CCOCC3)o2)C(=O)N1Cc1c(F)cccc1Cl	-	.	1.78µM	.	-	-
SMILES	JMJD2A Tudor inh	PI5P4K alpha inh	G9a inh	L3MBTL1 block	BAZ2B inh	HP1b binding inh
COc1ccc(NC(C)C(=O)Nc2ccc(C(C)(C)C)cc2)cc1Cl (stereo unspecified)	?	-	?	.	45µM	-
COc1ccccc1CNC(=O)C1=CCN(S(=O)(=O)c2ccc(C)cc2)CC1	-	-	50µM	.	-	-
O=S(=O)(NCc1cccnc1)c1cccc2nsnc12	-	.	32µM	-	-	-
COc1ccc(CCCc2nnc(SCC(=O)Nc3ccc(C)cc3)o2)cc1C	-	.	?	.	-	-
O=C(O)c1ccccc1C(=O)NNc1ccc(Cl)cc1	-	.	?	-	-	-
CC(=O)N1CCCc2cc(S(=O)(=O)N3CCC(C(=O)NCc4ccc(N(C)C)cc4)CC3)ccc21	?	.	?	.	-	-
COc1cc(/C=C/C(=O)OCC(=O)Nc2oc(C)c3c(C)n[nH]c(=O)c23)ccc1OC(F)F	-	-	14.1µM	-	-	-
Oc1c(C(c2ccccn2)N2CCC(Cc3ccccc3)CC2)cc(Cl)c2cccnc12 (stereo unspecified)	50µM	?	3.5µM	.	50µM	?
Cc1cccc(/C=C2\CCC(=C3SCCCS3)C2=O)c1	45µM	-	50µM	-	10µM	16µM
Cc1ccc(C2C3=C(CC(C)(C)CC3=O)OC3=C2C(=O)CC(C)(C)C3)cc1	-	-	-	-	-	-
Cc1ccc(N2CC(NC(=O)c3ccc(S(=O)(=O)N(C)C)cc3)CC2=O)cc1C (stereo unspecified)	-	.	-	.	-	-
CC(=O)c1ccc(NC(=S)NNC(=O)c2ccccc2[N+](=O)[O-])cc1	-	-	?	-[11.4 µM]	50µM	-
O=C(Nc1ccc(F)cc1)Nc1csc2ccccc12	-	-	?	.	-	-
COc1ccc(CCNC(=O)c2nn(-c3ccc(C)cc3)c(=O)c3c2c2ccccc2n3C)cc1OC	-	.	-	.	.	-
Cc1c(NC(=O)CN(c2ccccc2)S(=O)(=O)c2ccc(F)cc2)c(=O)n(-c2ccccc2)n1C	-	-	.	.	-	-
O=C(Nc1ccccc1N1CCOCC1)c1cc2c(s1)CCCCC2	-	-	-	.	-	-
CCc1ccc(N(CC)C(=O)Cn2c(=O)oc3ccccc32)cc1	-	.	-	.	-	-
COc1ccc(-c2[nH]c(-c3ccccc3)nc2SCC(=O)Nc2ccc3c(c2)OCCO3)cc1	?	.	?	.	?	-
O=C(Oc1cccc(C(=S)N2CCOCC2)c1)c1cccc([N+](=O)[O-])c1	-	-	44.7µM	-	-	-
CC(=O)N1c2ccccc2C(=O)C1N1CCN(c2cc(Cl)ccc2C)CC1 (stereo unspecified)	-	.	7.94µM	.	?	-
COc1ccc(CN(CC(O)COc2cccc3[nH]cc(C)c23)C(C)(C)C)cc1 (stereo unspecified)	50µM	-	?	.	?	?
CCC1CCCCN1C(=S)Nc1ccc(OC(F)F)cc1 (stereo unspecified)	-	-	-	-	-	-
